The whole screen tested about 360,000 compounds, of which about 2,600 (0.72%) were called active. Shown is part of a subset that was picked to be rich in actives. Values without a mark were called inactive.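 How the source made its calls: active means inhibition of the luminescence signal of 40% or more relative to plate controls, in a single-dose primary screen at 18.75 µM; inactive means the rest.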

A short description of this assay: blockers of HIF-2a driven luciferase – luminescence, 786-0 RCC cells, primary screen (AID 624352). Conditions: 786-0 RCC cells HIF-2a reporter, overnight, at 18.8 µM, stronger effect = higher value.
Regarding `COc1cc(/C=C(\C#N)C(=O)Nc2ccc3ccccc3c2)c([N+](=O)[O-])cc1OC`, the inhibition (in general, the change of the read-out against control, counted positive when it falls) is 17%.
Regarding `COc1ccc(N2CCN(C(=O)COC(=O)c3cccc(S(=O)(=O)Nc4ccccc4OC)c3)CC2)cc1`, the inhibition was 12.6%.
Turning to `Nc1c(-c2cccc(Cl)c2)cnn1-c1cccc([N+](=O)[O-])c1`, the inhibition is -139%.
The result for `COCc1cc(=O)n2[nH]c(C)c(-c3ccccc3)c2n1` reads 11.1%; that for `CCC(C)(C)c1ccc(Oc2ccc(NC(=O)COC(=O)C3=COCCO3)cc2)cc1`, 82.3% (active); that for `CCCCCCCCCCOC(=O)C[N+](C)(C)CC1CCCCC1O` (stereo not drawn), 7.58%.
For the compound `O=C(NCCC1=CCCCC1)c1ccc(Cl)c([N+](=O)[O-])c1`, the inhibition is -91%.
Take `S=C(c1ccc(-c2ccccc2)o1)N1CCCCC1`: the inhibition was -291%.
Regarding `O=C(CNC(=O)c1cc(S(=O)(=O)N2CCOCC2)ccc1N1CCCC1)Nc1ccc(F)c(F)c1`, the inhibition was 3.34%.
For `CC1(C(=O)Nc2ccc3c(c2)OCCO3)CN(S(C)(=O)=O)CC(=O)N1Cc1cccc(F)c1` (stereo not drawn), the inhibition was 11.6%.
To `CC1(C(=O)NS(=O)(=O)C2CC2)CCCN(C(=O)CSc2ccccc2)C1` (stereo not drawn) belongs 6.93%; to `CN1C(=O)[C@H]2[C@@H](/C=C/c3ccccc3)N3C(=O)CN(Cc4ccc(-c5ccccc5)cc4)C(=O)[C@@]3(C)[C@H]2C1=O`, -8.21%.
Take `Cc1nnnn1/C(=C\c1ccccc1)C(=O)OCC(=O)N1CC2(C)CC1CC(C)(C)C2` (stereo not drawn): the inhibition was 50.7% (active).
Regarding `Cc1cccc(C(=O)OC(C)C(=O)NC2CCCc3ccccc32)c1O` (stereo not drawn), the inhibition was 3.74%.
To `CCc1c(N=O)c(-c2ccccc2)n(O)[n+]1[O-]` belongs -2.82%.
To `CCOC(=O)C(=Cc1ccccc1OC)C(=O)OCC` belongs 56.9% (active); to `O=C(O)C1C2C=CC(O2)C1C(=O)NCCc1cccc(Cl)c1` (stereo not drawn), -2.61%.
The result for `CCN(CC)CC(=O)Nc1sc2c(c1C(=O)c1ccccc1C)CCC2` reads 31.1%; that for `O=c1oc2ccccc2cc1-c1cn(-c2ccccc2)c(=S)[nH]1`, 73.6% (active).
`O=C(CCC(=O)NNc1nc2ccccc2c2nc(-c3ccccc3)nn12)NCCCN1CCCC1=O`: the inhibition was -19.4%.
To `CC(=O)NC1=NN(C(C)=O)C(C)(c2ccc(Cl)s2)S1` (stereo not drawn) belongs 14.9%.
The result for `COc1ccc(Br)cc1S(=O)(=O)N1CCN=C1C` reads 13.2%; that for `Cc1cccc(NC(=O)c2nc(S(=O)(=O)Cc3ccccc3)ncc2Cl)c1`, 86.7% (active).
Take `Cc1[nH]c2ccccc2c1C(=O)c1cc([C@H](NC(=O)OC(C)(C)C)C(C)C)sc1N`: the inhibition was 2.29%.
To `CCN(C(=O)c1cc([N+](=O)[O-])ccc1NCc1cccnc1)c1ccccc1` belongs 11.9%; to `CC(C)Cc1ccc(C(C)C(=N)N)cc1` (stereo not drawn), 25.6%; to `Cc1ccc(-c2nn(C(C)(C)C)c3ncnc(N)c23)cc1`, 71.5% (active).
Take `Cc1c[n+]([O-])ccc1[N+](=O)[O-]`: the inhibition is 3.58%.
To `Cc1ccc(S(=O)(=O)N(C)CC(=O)N2CCc3ccccc32)cc1` belongs -0.159%.
The result for `COc1cc2c(cc1O)C(SC)=NC(C)(C)C2` reads 89.4% (active); that for `C=CCNC(=O)C1CC2c3ccccc3C1c1ccccc12` (stereo not drawn), 15.4%; that for `CC(=O)c1cccc(-c2cnc3c(NC=O)cc(-c4ccc(N(C)C)cc4)cn23)c1`, -15.5%.
To `CCOC(=O)/C(=C\c1ccc([N+](=O)[O-])cc1)C(=O)c1cc(C(C)=O)c(Nc2ccccc2)s1` belongs 8.67%; to `O=C(CCCN1C(=O)/C(=C/c2ccccc2)SC1=S)Nc1ccc(O)cc1`, 46.2% (active); to `CC(C)OCCCNC(=O)CNC(=O)c1cccs1`, -6.91%.
In the case of `COc1ccc(CNC(=O)COc2ccccc2C(=O)c2cnn(-c3ccccc3)c2)cc1OC`, the inhibition was -184%.
The result for `Cc1cccc2sc(N(CCCN(C)C)C(=O)CCS(=O)(=O)c3ccccc3)nc12` reads 56.1% (active); that for `Cc1ccc(Cl)c(OCC(=O)NN2CCN(C)CC2)c1`, 13.6%; that for `COc1ccccc1CCNC(=O)C1CCN(C(=O)/C=C/c2ccccc2)CC1`, -5.61%.
Consider `Cc1cc(Br)cn2c(Cc3ccccc3C(F)(F)F)c(C3CCCCC3)nc12`, for which the inhibition was 7.15%.
For the compound `O=C(CCc1ccccc1)NNc1ccc(F)cc1`, the inhibition was 5.59%.
Take `OCCCNc1nccc(-c2cc(Nc3cccc(Cl)c3)ncn2)n1`: the inhibition is -18.5%.
To `C=CCn1c(SCCOc2ccc(OC)cc2)nnc1C(NC(=O)c1ccc(OC)cc1)C(C)C` (stereo not drawn) belongs 26.4%.
`CCCc1[nH]nc2c1C(c1ccc(Br)s1)C(C#N)=C(N)O2` (stereo not drawn): the inhibition was 80.8% (active).
Consider `CC(C)COc1ccc(C(=O)NNC(=O)CCC(=O)c2cccs2)cc1`, for which the inhibition was -5.7%.
Regarding `CC(C)c1ccc2c(c1)c(SC(C)(C)C)c(CC(C)(C)C(=O)O)n2Cc1ccc(Cl)cc1`, the inhibition is -26.8%.
To `O=C(Nc1ccc2c(c1)OCCO2)C1CCCC1` belongs 41.3% (active); to `c1ccc(-c2cnc(CN3CCN(c4ccccc4)CC3)o2)cc1`, -16.5%; to `COc1ccc(C(=O)NCC(c2ccco2)N2CCc3ccccc32)cc1OC` (stereo not drawn), 23%.
For the compound `O=C(CN1C(=O)c2ccccc2S1(=O)=O)N1CCc2ccccc21`, the inhibition was 82.3% (active).
The result for `O=C(CN1CCN(c2ccccn2)CC1)NCc1cccs1` reads 4.32%; that for `O=C(Nc1ccc2c(c1)OCO2)C1CC(c2c(F)cccc2Cl)=NO1` (stereo not drawn), -228%; that for `CCOC(=O)c1c(C)nn(-c2ncccc2NC(=O)CCC(=O)O)c1C`, 11.8%.
To `CCOc1ccc(CNC(=O)C2CCCN(c3nnc(C)c4c(C)n(-c5ccccc5)nc34)C2)cc1` (stereo not drawn) belongs 40.7% (active).
In the case of `COc1cc(/C=N/NC(=O)Nc2ccccc2)ccc1OCCOc1ccccc1C`, the inhibition was -9.55%.
The result for `CC(C)C(C(=O)NC1CCCCC1)N(CC1CCCO1)C(=O)CNS(=O)(=O)c1ccc(F)cc1` (stereo not drawn) reads 12.1%; that for `CC(=O)Nc1c2c(nn1-c1ccc(C)cc1C)CS(=O)C2` (stereo not drawn), 4.45%.
The result for `COc1ccc(C(=O)/C=C/c2ccc(-c3ccccc3)cc2)cc1CSCC(=O)O` reads 67.7% (active); that for `Cc1cc(CNC(=O)C2CCC(=O)N(CCc3ccc(Cl)cc3)C2)no1` (stereo not drawn), -9.67%; that for `CC(C)(C)C(=O)NC(NC(=S)Nc1ccc(S(N)(=O)=O)cc1)C(Cl)(Cl)Cl` (stereo not drawn), 5.45%.
Turning to `O=C(CCc1nnc2ccc(NCc3ccco3)nn12)Nc1cc(F)ccc1F`, the inhibition was -0.521%.
To `Cc1nc(N=C(N)N)nc2c(C)cccc12` belongs 15%; to `Cn1c(=O)c2sccc2n(Cc2ccc(Br)cc2)c1=O`, 13.3%; to `CCCSC(=S)NC1CCS(=O)(=O)C1` (stereo not drawn), 41.3% (active).
As for `COc1ccccc1/C=C/C(=O)NC1CC2CCC1C2` (stereo not drawn), the inhibition is -129%.
The result for `O=C1CN(C(=O)c2cc(F)cc(F)c2)c2ccccc2N1` reads 11.9%; that for `CN(C)CC(C)(C)CNC(=O)c1cc(Br)cc(Br)c1O`, 8.3%.
To `CCOC(=O)c1nn(-c2ccccc2F)c2nc(Nc3ccccc3)cc(=O)n12` belongs 7.21%.
Take `CCOc1ccccc1NC(=O)C1CCCN(S(=O)(=O)c2ccccc2)C1` (stereo not drawn): the inhibition was 6.68%.
To `Oc1ccc(CNc2ccccc2O)cc1` belongs -142%.
The result for `COc1cc(C2C(C(=O)c3sc(C)nc3C)=C(O)C(=O)N2CCN(C)C)cc(OC)c1OC` (stereo not drawn) reads 17.5%; that for `O=C(O)c1ccc(N/N=C/c2ccc3ncccc3c2)cc1`, 54.5% (active); that for `Cc1nc(C(F)(F)F)ccc1C(=O)N1CCC1(C)C(=O)NS(=O)(=O)c1ccccc1` (stereo not drawn), 18.3%.
The result for `CCOCCc1c(O)nc(SCC(=O)NCc2ccco2)[nH]c1=O` reads 11%; that for `OCCNCCCCOc1ccccc1F`, -0.6%.
Take `O=C(c1ccc2ccccc2n1)N1CCN(c2ccccc2Cl)CC1`: the inhibition is -107%.
To `Clc1ccc2nc(-c3ccccc3)nc(C(Cl)Cl)c2c1` belongs 57.1% (active); to `CSC1=N/C(=C\C=C\c2cccs2)C(=O)S1`, -28.6%; to `COc1ccc(-c2nc3c(s2)CCc2onc(-c4ccc(OC)cc4)c2-3)cc1`, -8.84%.
The result for `O=C(CCl)Nc1ccc(Sc2ccc(NC(=O)CCl)cc2)cc1` reads 58.1% (active); that for `CN(Cc1cccs1)C(=O)CN1C(=O)c2ccccc2S1(=O)=O`, -66.1%; that for `Cc1ccccc1C(=O)N1CCC(C(=O)Nc2ccc(S(=O)(=O)N(C)C(C)C)cc2)CC1`, 16.4%.
The result for `CCN(Cc1ccccc1)C(=O)CN1C(=S)NC(C)(C)CC1C` (stereo not drawn) reads 4.59%; that for `CN1OC[C@@H]2CN(S(=O)(=O)c3cccc(C(F)(F)F)c3)[C@H](c3ccc(-c4cc5ccccc5o4)cc3)C[C@@H]21`, 50.8% (active); that for `COc1ccccc1-c1nc(C(F)(F)F)c(OC)o1`, 4.93%.
`CC(C)(C)c1cc(C(=O)N/N=C/c2ccc([N+](=O)[O-])s2)n[nH]1`: the inhibition is 80.5% (active).
The result for `Cc1ccc2[nH]c(C(=O)O)c(NC(=O)c3ccccc3[N+](=O)[O-])c2c1` reads 13.4%.
Turning to `CCOC(=O)c1[nH]c(C)c(C(=O)OCC(=O)N2c3ccccc3CC2C)c1C` (stereo not drawn), the inhibition was 2.58%.
To `COCCNC(=O)c1ccccc1-c1nc(-c2ccccc2Cl)no1` belongs -82.5%; to `COC(=O)c1ccc(COc2ccc(/C=C/C(=O)c3ccc(OC)c(CSCC(=O)O)c3)cc2OC)cc1`, -5.92%; to `CCc1ccc(CNC(=O)C2CCN(c3nnc(C)c4c(C)n(-c5ccc(C)cc5)nc34)CC2)cc1`, 54.1% (active).
The result for `CC1(C(=O)NS(=O)(=O)Cc2cccc(Cl)c2)CCN1C(=O)Cc1ccccc1` (stereo not drawn) reads 12.1%.
For the compound `CN1OC[C@@H]2CN(S(=O)(=O)c3cccc4ccccc34)[C@H](c3ccc(N4CCCCC4)cc3)C[C@@H]21`, the inhibition was 7.35%.
